Bioassay records: PubChem BioAssay, National Center for Advancing Translational Sciences (NCATS)
aSyn yeast inh: alpha-synuclein toxicity inhibition in yeast. Potency, µM (series often up to 46.1 µM), without a hit: top-dose growth rescue (activation), usual class: activators. Yeast expressing alpha-synuclein, growth rescue, BacTiter-Glo, 24 h. 370,000 compounds, 0.14% hits. AID 652106; also: % of control where 0% means no effect; nearly all actives have a fitted effect of over 65% in size
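Galactose-induced alpha-syn yeast (OD600=0.02, raffinose-pregrown) + pinned cpd, 24 hr, 30 deg C; growth by BacTiter-Glo luminescence. Growth restoration scores as activation.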
Mito fusion act: mitochondrial division inhibition or fusion activation; S. cerevisiae fusion-defective mutant growth rescue, CellTiterGlo 48 h; Potency, µM (doses to about 46.1 µM), for the others: top-dose growth rescue (activation), actives largely listed as activators; 320,000 compounds, 0.23% hits; AID 485298; also: % of control where 0% means no effect; nearly all actives have a fitted effect of over 45% in size
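Growth-rescue viability read-out: after 48 h at the non-permissive 37C in glycerol/ethanol YPEG, yeast mitochondrial fusion mutants are measured by CellTiterGlo luminescence; compounds (23 nl pinned per well) restoring growth score as division inhibitors or fusion activators.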
A-T KAP1 phos: potential ataxia-telangiectasia treatment; F2112 A-T fibroblasts, KAP-1 phosphorylation AlphaLISA; neocarzinostatin DNA damage 30 min before lysis; Potency, µM (top dose mostly 57.5 µM), for inactives: at the top dose activation, most hits filed as activators; 320,000 compounds, 0.19% hits; also: % of control where 0% means no effect; nearly all actives have a fitted effect of over 45% in size
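ATM-like activity read as KAP-1 phosphorylation via AlphaLISA donor/acceptor antibody pairs after lysis and 6 hr at 25C. Cells were ATM-null patient fibroblasts (F2112, hTERT), dosed 60 min, then exposed to the DSB inducer NCS for 30 min.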
FUS yeast rescue: FUS proteinopathy suppression in yeast; Potency, µM (top dose mostly 76.6 µM), actives largely listed as activators; AID 1347120; 390,000 compounds, 0.24% hits; S. cerevisiae FUS-expressing, growth rescue, OD600, 24 h;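 also: plate controls were DMSO vehicle for no effect and reference control for full effect; nearly all actives have a fitted effect of over 55% in size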
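Absorbance at 600 nm, taken 24hr after compound addition, measured rescue of FUS-yeast growth at 30C. Induction used 2% galactose with seeding at OD 0.005. Controls: CP55940 from 92uM final, DMSO only.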
TDP43 rescue: rescues yeast growth from TDP-43 toxicity; TDP-43 expressing yeast growth rescue, BacTiter-Glo, 24 h; Potency, µM (top dose mostly 46.1 µM), without a hit: at the top dose growth rescue (activation), usual class: activators; 410,000 compounds, 1.8% hits; AID 652104; also: % of control where 0% means no effect; nearly all actives have a fitted effect of over 50% in size
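Cell-based yeast growth screen: TDP-43 expression induced in galactose, inoculum OD600=0.02 after raffinose pregrowth to mid-log. Read-out BacTiter-Glo luminescence at 24 hr, 30 deg C; inhibition of toxicity seen as signal increase.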
Abeta yeast res: compounds reversing amyloid beta toxicity in yeast; yeast expressing A-beta42, growth rescue, OD600, 48 h; response scale: 0% DMSO, 100% iron-clioquinol control; Potency, µM (titrated, usually from 46.1 µM), hits mostly activators; 410,000 compounds, 0.063% hits; AID 1347071; also: nearly all actives have a fitted effect of over 55% in size
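Growth rescue measured by 600 nm absorbance after 48 h yeast culture at 30 C with compound. Values normalized between DMSO and an equimolar ferric chloride plus clioquinol control.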
* marks the source's active call; other numbers are inactive results; i = inactive; ? = inconclusive; . = no result given; ! = a repeat was not active; [ ] = another dose, or the depositor's remark. Compounds with a hit are over-represented: about 2.4% of the library has one in this group of screens. Calls follow the shape of the dose curve; as a rule, active = well fitted curve in the direction sought with a large enough effect; inconclusive = small, poorly fitted or top-dose-only effect, or another doubt; inactive = no such curve, though single readings can be large; an effect the other way counts as inactive or inconclusive. Potency is read from the fitted curve at half-maximal effect.

SMILES	aSyn yeast inh	Mito fusion act	A-T KAP1 phos	FUS yeast rescue	TDP43 rescue	Abeta yeast res
O=C(Nc1ccc(OCc2ccccc2Cl)cc1)c1cccnc1	-2%	-20%	4%	i	16µM*	i
C=CCN(C)C(C#CCCCC)c1ccccc1 (stereo not drawn)	.	.	.	i	.	.
COc1ccc([C@]23Cc4cc(C#N)ccc4[C@H](O2)c2c(cc(C)n(Cc4ccccc4)c2=O)O3)cc1	.	-2%[9.22 µM]	4%[11.5 µM]	.	.	.
O=C1N[C@@H](Cc2ccccc2)COC(=O)[C@H](Cc2ccc(F)cc2)CC/C=C/C[C@H]1CC(=O)N(CCO)Cc1ccccc1	-1%	.	5%	22µM*	29%	i
CCOC(=O)N1CCN(C(=O)C[C@@H]2C[C@@]3(C(=O)OCC)CCC=C3N(Cc3ccccc3)C2=O)CC1	0%	.	.	i	23%	i
CSc1nn(Cc2cccc(Cl)c2)c(N(C(C)=O)C(C)=O)c1S(=O)(=O)c1ccccc1	.	.	.	i	11µM*	i
CCOC(=O)CSc1c(-c2ccc(Cl)cc2)[nH]c2ccccc12	-10%	?	2%	i	-3%	i
Cc1ccc(Nc2nc(CSc3nnnn3-c3ccccc3)cs2)cc1	-8%	3%	.	i	14µM*	i
C#CCN1CC(N(C)CCOC(=O)c2cccs2)CS1(=O)=O (stereo not drawn)	.	.	.	i	.	.
CC1CCCN(C(=O)c2cc3c(Cl)nc4ccccc4c3s2)C1 (stereo not drawn)	.	.	.	i	20µM*	i
Cc1nc2c3cc(F)ccc3n(Cc3ccccc3F)c2s1	-19%	28%	10%	i	11µM*	i
Cc1ccc(SCc2cc(=O)n3ccsc3n2)c(C)c1	.	1%	0%	.	.	.
Cc1ccc(NC(=O)c2cc(S(=O)(=O)NCCC3=CCCCC3)ccc2F)cc1	9%	17%	-6%	.	22µM*	i
COc1cccc(C(Nc2ccccc2)c2ccc3ccc(C)nc3c2O)c1 (stereo not drawn)	18µM*	.	.	i	22µM*	?
Cc1cc(N2CCN(c3cccc(C)c3C)CC2)n2cnnc2n1	.	.	.	i	22µM*	i
O=C(COCc1ccccc1)N1CC[C@H]2[C@H](CCCN2Cc2ccccc2)C1	.	.	.	i	.	.
Cc1cccc2sc(N(Cc3cccnc3)C(=O)C3CCCCC3)nc12	.	.	.	i	3.5µM*	i
O=c1c2ccccc2n(Cc2cccc(Cl)c2)c(=O)n1CCc1ccccc1	.	.	.	i	0%	i
COC(=O)N1C(=O)[C@](c2ccccc2)(C2CCCCC2)N1C(=O)OC	6%	1%	16%	i	?	i
O=C(CN1CCN(Cc2ccccc2Cl)C1=O)NCc1ccccc1Cl	.	.	.	i	25%	i
COc1ccccc1NC(=O)CCSc1nnc(-c2ccco2)o1	-3%	0%	1%	i	-5%	i
COc1cc2nc(N3CCCN(C)CC3)nc(N3CCN(C)CC3)c2cc1OC	-2%	.	.	.	.	.
Cc1ccc(NC(=O)CC2SC(=O)N(c3ccccc3)C2=O)cc1 (stereo not drawn)	5%	-1%	-5%	i	20µM*	i
O=C1NC(=Nc2ccccc2)CS1	-4%	-5%	11µM*	i	4%	i
COC(=O)c1ccc(NCc2cc(O)ccc2O)cc1O	0%	.	.	.	25%	i
SMILES	aSyn yeast inh	Mito fusion act	A-T KAP1 phos	FUS yeast rescue	TDP43 rescue	Abeta yeast res
O=C(/C=C/c1ccccc1Cl)c1ccc(O)cc1	-33%	?	11%	i	?	?
CCc1ccc(S(=O)(=O)c2c(C(=O)c3ccc(C)c(C)c3)cnc3ccccc23)cc1	.	.	.	i	28%	i
COc1cccc(/C=N/c2oc(-c3ccccc3)cc2C#N)c1O	14%	0%	-5%	i	13µM*	i
COc1ccc(OCc2cc(=O)c3ccc4c(c3o2)C=CC(C)(C)O4)cc1OC	-3%	.	4%	i	35µM*	i
Fc1ccccc1CNc1ncnc2sccc12	-2%	25%	-8%	i	11µM*	i
O=C(/C=C/c1ccc(O)cc1)c1ccc(O)cc1O	-39%	16µM*!	-19%	i	0%	i
CC1CCN(S(=O)(=O)c2ccc(C(=O)OC(C)C(=O)N(C)C3CCCCC3)cc2)CC1 (stereo not drawn)	-6%	5%	-2%	i	-19%	i
CCCCC1Cc2[nH][nH]c(=O)c2C(c2ccc(F)cc2)O1 (stereo not drawn)	26%	.	.	?	?	i
O=C(N/N=C\C=C\c1ccco1)c1cc(-c2ccc3ccccc3c2)n[nH]1	18µM*	-2%	1%	?	16%	i
CCCCCN1CCCCC(NC(=O)C(C)(C)C)C1=O (stereo not drawn)	.	.	.	i	.	.
C/C(=N\Nc1nc(C(C)(C)C)cs1)c1ccc(O)cc1	-16%	-8%	0%	i	11%	i
Cc1cccc(OCCCC(=O)NNC(=O)c2ccncc2)c1	0%	-1%	2%	i	-6%	i
COc1ccc(C(=O)/C=C/C(=O)N(Cc2ccccc2)C(C(=O)NC2CCCCC2)c2ccncc2)c(O)c1 (stereo not drawn)	12%	30%	8%	.	17%	i
COc1ccc(C2CCC3(CCC(=O)N3CCO)CC2)cc1 (stereo not drawn)	.	.	.	i	.	.
COc1cccc(C(=O)Nc2cc(NC(=O)c3cccs3)ccc2C)c1OC	-10%	0%	8%	i	11µM*	i
O=C(O)c1cccc2c1C(=O)c1ccc(-c3ccc(F)cc3OCc3ccccc3)cc1S2(=O)=O	2%	3%	-13%	i	21%	i
CCCc1nnc(NC(=O)Cn2c(=O)oc3cc(Br)ccc32)s1	-13%	3%	.	i	-14%	i
CCn1cc(C(=O)OCC(=O)c2cc(C)n(-c3ccc(OC(F)F)cc3)c2C)c(=O)c2ccc(C)nc21	0%	11%	8%	.	13µM*	i
Nc1ccccc1SCC(O)Cn1ccc2ccccc21 (stereo not drawn)	?	-24%	-4%	i	18µM*	i
O=C(CCNc1cc(Cl)cc(Cl)c1)c1cccs1	-42%	9%	6%	i	10µM*	i
CS(=O)(=O)Nc1ccccc1C(=O)OCC(=O)N1CCC(c2ccccc2)=N1	-10%	16%	5%	?	25µM*	i
O=C(c1ccoc1)N1CCN(c2cc(-c3ccco3)nc3cc(-c4ccccc4)nn23)CC1	-10%	.	.	?	20µM*	i
